Measurements from ChEMBL document CHEMBL1961873, “Compounds: GSK PKIS; Assays: Nanosyn kinase panel” (2012).

Assays:
[1] = target: Tyrosine-protein kinase SYK (Homo sapiens) (UniProt P43405); conditions: at 1 µM
[2] = target: T1, Tyrosine-protein kinase Tec (Homo sapiens) (UniProt P42680); conditions: at 0.1 µM
T1 sequence (whole entry): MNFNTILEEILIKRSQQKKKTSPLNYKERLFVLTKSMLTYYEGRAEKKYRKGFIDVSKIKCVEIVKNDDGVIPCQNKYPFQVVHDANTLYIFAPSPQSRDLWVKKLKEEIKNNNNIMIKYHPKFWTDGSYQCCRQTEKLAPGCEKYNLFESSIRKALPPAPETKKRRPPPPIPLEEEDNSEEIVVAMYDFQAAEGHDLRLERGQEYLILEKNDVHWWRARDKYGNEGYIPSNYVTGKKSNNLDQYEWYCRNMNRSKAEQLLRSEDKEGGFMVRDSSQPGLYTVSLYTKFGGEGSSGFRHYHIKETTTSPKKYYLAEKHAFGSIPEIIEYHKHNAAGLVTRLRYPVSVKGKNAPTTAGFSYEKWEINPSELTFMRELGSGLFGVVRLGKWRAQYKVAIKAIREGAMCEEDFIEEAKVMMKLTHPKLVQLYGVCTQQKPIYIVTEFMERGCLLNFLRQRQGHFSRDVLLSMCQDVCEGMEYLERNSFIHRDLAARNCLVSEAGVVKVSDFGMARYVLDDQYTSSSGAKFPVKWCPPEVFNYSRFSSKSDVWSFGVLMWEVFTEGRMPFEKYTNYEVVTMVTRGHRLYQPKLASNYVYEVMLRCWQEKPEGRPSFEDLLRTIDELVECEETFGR

[3] = target: T1, Tyrosine-protein kinase Tec (Homo sapiens); conditions: at 1 µM
[4] = target: Angiopoietin-1 receptor (Homo sapiens) (UniProt Q02763); conditions: at 0.1 µM
Angiopoietin-1 receptor (Homo sapiens), sequence (Q02763 whole entry): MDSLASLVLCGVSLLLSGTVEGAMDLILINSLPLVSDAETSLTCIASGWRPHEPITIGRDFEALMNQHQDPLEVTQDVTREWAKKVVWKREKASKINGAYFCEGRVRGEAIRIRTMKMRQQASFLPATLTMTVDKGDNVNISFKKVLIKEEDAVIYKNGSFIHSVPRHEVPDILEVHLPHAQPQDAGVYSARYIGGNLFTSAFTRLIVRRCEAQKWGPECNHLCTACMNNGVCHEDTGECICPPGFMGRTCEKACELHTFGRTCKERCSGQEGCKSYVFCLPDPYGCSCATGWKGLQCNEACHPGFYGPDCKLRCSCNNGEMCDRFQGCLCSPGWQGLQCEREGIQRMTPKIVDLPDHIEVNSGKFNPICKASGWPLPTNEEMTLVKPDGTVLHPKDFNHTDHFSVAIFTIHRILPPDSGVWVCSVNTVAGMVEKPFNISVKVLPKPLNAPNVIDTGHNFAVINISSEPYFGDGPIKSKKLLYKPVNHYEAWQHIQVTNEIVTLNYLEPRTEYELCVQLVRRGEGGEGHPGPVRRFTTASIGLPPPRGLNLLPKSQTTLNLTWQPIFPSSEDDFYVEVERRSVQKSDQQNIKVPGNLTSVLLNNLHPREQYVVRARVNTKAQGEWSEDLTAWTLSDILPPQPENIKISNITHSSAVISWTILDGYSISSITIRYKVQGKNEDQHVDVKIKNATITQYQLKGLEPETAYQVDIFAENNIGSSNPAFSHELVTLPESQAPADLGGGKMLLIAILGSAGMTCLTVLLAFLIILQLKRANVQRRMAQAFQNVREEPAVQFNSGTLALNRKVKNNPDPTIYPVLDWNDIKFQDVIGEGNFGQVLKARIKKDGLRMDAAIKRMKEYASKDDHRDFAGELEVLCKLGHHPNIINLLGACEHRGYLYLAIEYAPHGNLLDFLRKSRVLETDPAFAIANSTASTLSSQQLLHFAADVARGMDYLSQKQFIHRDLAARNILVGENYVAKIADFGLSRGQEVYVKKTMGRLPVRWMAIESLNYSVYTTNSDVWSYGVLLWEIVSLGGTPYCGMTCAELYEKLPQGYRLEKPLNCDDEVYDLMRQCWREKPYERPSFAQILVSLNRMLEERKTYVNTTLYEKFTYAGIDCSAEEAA

[5] = target: Angiopoietin-1 receptor (Homo sapiens) (UniProt Q02763); conditions: at 1 µM
[6] = target: T2, Non-receptor tyrosine-protein kinase TNK1 (Homo sapiens) (UniProt Q13470); conditions: at 0.1 µM
T2 sequence (whole entry): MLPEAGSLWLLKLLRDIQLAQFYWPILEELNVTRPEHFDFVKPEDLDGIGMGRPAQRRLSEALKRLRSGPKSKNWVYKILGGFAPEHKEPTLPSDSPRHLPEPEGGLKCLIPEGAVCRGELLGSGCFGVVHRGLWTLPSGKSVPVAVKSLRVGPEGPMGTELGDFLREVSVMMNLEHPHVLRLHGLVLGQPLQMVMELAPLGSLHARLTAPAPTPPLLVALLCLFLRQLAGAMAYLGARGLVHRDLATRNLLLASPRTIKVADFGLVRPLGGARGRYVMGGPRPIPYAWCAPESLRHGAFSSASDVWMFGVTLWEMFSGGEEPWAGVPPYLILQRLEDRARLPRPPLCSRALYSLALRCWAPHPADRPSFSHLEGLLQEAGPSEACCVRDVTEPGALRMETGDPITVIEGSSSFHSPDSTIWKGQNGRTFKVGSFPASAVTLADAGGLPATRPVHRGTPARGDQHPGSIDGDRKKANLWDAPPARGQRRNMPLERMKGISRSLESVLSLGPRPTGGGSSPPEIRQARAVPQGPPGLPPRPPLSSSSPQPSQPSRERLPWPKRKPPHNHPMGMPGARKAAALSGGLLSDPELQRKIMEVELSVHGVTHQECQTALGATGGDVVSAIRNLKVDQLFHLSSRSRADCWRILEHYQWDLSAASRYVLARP

[7] = target: T2, Non-receptor tyrosine-protein kinase TNK1 (Homo sapiens); conditions: at 1 µM
[8] = target: Activated CDC42 kinase 1 (Homo sapiens) (UniProt Q07912); conditions: at 0.1 µM
Activated CDC42 kinase 1 (Homo sapiens), sequence (Q07912 whole entry, looked up): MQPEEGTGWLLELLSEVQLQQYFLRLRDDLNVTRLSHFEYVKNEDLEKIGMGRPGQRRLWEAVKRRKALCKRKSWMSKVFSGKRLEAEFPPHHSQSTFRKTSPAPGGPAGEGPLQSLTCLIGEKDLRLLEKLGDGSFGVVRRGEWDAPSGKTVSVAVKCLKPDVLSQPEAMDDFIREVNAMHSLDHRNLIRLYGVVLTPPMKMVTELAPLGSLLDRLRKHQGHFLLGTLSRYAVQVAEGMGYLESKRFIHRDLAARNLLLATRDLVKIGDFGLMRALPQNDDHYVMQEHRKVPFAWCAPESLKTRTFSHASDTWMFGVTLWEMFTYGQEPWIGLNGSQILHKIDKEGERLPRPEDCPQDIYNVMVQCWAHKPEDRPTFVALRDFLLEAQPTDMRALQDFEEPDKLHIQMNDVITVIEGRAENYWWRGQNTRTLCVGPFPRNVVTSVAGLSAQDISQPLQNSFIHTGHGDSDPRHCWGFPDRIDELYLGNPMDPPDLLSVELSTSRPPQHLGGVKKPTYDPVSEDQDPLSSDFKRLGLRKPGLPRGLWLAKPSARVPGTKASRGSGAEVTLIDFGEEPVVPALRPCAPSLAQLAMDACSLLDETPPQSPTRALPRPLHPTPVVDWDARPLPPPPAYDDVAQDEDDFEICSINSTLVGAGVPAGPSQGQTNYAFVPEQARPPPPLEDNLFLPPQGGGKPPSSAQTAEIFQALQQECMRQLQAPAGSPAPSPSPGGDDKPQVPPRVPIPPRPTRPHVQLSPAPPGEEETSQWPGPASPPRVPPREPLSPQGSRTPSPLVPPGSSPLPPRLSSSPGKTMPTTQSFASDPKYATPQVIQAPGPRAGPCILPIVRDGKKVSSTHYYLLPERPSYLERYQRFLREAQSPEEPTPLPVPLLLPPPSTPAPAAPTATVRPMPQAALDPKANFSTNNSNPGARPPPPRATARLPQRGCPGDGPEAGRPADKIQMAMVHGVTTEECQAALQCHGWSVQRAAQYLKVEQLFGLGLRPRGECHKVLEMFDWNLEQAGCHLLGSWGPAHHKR

[9] = target: Activated CDC42 kinase 1 (Homo sapiens) (UniProt Q07912); conditions: at 1 µM
[10] = target: High affinity nerve growth factor receptor (Homo sapiens) (UniProt P04629); conditions: at 0.1 µM
[11] = target: High affinity nerve growth factor receptor (Homo sapiens) (UniProt P04629); conditions: at 1 µM
[12] = target: BDNF/NT-3 growth factors receptor (Homo sapiens) (UniProt Q16620); conditions: at 0.1 µM
BDNF/NT-3 growth factors receptor (Homo sapiens), sequence (Q16620 32-822 limits assumed): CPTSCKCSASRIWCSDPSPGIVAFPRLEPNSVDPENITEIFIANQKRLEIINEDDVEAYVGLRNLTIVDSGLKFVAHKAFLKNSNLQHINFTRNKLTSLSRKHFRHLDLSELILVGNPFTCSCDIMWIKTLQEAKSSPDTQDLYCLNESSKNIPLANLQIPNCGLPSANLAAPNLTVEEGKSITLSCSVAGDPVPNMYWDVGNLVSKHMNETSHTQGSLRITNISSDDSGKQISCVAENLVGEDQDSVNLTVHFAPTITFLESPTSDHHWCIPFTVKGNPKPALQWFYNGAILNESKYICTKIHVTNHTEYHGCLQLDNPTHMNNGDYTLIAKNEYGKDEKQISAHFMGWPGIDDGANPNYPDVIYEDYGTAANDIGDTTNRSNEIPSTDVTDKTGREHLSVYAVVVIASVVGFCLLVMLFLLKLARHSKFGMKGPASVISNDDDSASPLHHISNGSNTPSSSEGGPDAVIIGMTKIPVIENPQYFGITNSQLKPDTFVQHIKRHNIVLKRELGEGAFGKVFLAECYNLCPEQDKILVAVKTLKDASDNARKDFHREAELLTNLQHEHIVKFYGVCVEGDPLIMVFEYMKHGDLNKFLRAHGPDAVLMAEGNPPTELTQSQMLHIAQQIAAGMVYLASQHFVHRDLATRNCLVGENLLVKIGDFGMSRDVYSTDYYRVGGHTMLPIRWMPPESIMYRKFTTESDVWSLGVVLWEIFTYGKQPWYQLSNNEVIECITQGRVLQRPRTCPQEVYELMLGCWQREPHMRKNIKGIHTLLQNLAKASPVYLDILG

[13] = target: BDNF/NT-3 growth factors receptor (Homo sapiens) (UniProt Q16620); conditions: at 1 µM
[14] = target: NT-3 growth factor receptor (Homo sapiens) (UniProt Q16288); conditions: at 0.1 µM
NT-3 growth factor receptor (Homo sapiens), sequence (Q16288 32-839 limits assumed): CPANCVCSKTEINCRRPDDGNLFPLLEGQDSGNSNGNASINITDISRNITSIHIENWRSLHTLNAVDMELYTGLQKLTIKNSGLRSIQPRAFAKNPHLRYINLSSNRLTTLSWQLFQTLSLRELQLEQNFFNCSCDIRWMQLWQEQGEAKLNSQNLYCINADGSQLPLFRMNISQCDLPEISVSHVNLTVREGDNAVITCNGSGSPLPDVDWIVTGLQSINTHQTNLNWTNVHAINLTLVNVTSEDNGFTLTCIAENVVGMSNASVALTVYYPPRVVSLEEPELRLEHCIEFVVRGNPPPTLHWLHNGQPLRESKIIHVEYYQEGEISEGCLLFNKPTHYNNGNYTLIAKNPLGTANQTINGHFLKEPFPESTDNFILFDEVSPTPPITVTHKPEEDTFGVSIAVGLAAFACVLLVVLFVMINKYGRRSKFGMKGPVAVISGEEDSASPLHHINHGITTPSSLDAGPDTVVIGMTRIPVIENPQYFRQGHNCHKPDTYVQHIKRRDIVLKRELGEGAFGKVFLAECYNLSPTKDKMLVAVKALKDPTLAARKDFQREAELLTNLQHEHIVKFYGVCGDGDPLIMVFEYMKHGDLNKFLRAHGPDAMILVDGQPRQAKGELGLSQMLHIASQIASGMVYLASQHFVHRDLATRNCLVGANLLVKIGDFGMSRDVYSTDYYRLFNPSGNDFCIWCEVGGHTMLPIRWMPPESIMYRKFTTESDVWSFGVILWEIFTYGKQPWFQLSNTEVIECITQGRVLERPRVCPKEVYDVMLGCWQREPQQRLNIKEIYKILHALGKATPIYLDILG

[15] = target: NT-3 growth factor receptor (Homo sapiens) (UniProt Q16288); conditions: at 1 µM
[16] = target: T3, Tyrosine-protein kinase TXK (Homo sapiens) (UniProt P42681); conditions: at 0.1 µM
T3 sequence (whole entry): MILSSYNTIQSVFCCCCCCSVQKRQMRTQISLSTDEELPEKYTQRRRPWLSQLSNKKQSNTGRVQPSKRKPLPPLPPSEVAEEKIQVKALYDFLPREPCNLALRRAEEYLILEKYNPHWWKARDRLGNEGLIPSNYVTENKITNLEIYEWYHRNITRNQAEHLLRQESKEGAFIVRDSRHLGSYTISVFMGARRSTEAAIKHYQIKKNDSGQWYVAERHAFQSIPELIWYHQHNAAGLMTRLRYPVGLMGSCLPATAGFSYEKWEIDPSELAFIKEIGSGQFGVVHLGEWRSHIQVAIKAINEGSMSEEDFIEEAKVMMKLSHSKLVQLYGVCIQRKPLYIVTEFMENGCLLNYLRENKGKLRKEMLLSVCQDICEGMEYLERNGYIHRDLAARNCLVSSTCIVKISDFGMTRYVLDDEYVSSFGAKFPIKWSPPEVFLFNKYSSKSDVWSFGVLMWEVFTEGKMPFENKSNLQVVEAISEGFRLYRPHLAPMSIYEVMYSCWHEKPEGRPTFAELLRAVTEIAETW

[17] = target: T3, Tyrosine-protein kinase TXK (Homo sapiens); conditions: at 1 µM
[18] = target: Non-receptor tyrosine-protein kinase TYK2 (Homo sapiens) (UniProt P29597); conditions: at 0.1 µM;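 also: each value is a mean of the inhibition readings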
Non-receptor tyrosine-protein kinase TYK2 (Homo sapiens), sequence (P29597 whole entry): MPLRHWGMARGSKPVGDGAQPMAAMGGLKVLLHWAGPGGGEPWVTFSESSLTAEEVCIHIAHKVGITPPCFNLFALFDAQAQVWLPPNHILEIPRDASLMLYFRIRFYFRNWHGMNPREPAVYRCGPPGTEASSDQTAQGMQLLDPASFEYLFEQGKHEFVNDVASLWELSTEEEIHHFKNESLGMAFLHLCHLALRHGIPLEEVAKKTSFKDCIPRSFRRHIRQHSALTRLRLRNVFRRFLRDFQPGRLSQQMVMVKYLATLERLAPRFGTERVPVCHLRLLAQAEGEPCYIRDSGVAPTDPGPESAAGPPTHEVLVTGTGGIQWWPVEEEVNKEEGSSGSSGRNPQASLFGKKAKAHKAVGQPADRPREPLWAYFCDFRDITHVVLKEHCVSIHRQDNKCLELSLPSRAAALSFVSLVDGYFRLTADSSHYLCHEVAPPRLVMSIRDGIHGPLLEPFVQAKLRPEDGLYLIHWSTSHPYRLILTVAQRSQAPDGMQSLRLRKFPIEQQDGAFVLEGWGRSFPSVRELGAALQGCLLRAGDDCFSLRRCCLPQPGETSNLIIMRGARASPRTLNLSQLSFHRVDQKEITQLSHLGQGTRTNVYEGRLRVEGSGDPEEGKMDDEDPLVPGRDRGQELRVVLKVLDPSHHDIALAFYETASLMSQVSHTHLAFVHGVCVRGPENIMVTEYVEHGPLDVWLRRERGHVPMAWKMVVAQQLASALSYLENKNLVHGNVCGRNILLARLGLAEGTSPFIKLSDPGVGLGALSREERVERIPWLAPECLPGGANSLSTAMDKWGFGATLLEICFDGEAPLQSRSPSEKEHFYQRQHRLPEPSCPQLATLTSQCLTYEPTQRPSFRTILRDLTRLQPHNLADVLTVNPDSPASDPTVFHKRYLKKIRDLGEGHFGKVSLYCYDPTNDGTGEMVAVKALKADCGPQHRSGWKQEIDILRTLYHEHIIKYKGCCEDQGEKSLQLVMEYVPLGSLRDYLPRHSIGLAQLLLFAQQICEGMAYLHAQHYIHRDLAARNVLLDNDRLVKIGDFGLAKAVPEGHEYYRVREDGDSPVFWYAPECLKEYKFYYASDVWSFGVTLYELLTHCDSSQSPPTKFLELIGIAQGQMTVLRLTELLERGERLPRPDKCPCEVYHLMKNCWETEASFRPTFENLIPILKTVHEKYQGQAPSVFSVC

[19] = target: T4, Dual specificity protein kinase TTK (Homo sapiens) (UniProt P33981); conditions: at 1 µM;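 also: reported figures are mean TTK inhibition at 1 µM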
T4 sequence (whole entry): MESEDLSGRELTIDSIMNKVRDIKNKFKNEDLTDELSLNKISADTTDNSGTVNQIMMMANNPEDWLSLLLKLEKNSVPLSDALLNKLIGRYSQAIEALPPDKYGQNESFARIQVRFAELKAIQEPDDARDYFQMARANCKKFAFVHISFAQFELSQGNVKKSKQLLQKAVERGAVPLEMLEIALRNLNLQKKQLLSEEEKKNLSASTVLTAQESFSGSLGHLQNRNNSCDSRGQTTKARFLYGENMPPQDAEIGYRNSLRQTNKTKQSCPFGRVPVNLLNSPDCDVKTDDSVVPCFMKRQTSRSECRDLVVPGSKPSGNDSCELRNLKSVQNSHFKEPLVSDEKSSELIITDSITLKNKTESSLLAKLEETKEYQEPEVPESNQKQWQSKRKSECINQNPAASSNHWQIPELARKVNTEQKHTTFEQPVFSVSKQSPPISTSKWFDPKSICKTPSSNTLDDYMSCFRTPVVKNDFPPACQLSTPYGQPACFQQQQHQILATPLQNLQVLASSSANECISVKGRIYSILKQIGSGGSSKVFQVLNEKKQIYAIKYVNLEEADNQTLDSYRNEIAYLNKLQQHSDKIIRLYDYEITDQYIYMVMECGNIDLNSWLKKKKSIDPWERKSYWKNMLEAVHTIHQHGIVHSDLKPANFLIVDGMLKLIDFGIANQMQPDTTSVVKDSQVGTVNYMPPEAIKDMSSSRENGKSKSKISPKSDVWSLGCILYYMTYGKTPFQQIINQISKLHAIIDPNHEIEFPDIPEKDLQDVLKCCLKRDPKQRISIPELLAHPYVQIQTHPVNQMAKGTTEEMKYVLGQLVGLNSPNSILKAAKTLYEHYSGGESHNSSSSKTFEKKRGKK

[20] = target: T5, Aurora kinase A (Homo sapiens) (UniProt O14965); conditions: at 0.1 µM;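 also: each reported value is a mean percent inhibition of Aurora-A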
T5 sequence (whole entry): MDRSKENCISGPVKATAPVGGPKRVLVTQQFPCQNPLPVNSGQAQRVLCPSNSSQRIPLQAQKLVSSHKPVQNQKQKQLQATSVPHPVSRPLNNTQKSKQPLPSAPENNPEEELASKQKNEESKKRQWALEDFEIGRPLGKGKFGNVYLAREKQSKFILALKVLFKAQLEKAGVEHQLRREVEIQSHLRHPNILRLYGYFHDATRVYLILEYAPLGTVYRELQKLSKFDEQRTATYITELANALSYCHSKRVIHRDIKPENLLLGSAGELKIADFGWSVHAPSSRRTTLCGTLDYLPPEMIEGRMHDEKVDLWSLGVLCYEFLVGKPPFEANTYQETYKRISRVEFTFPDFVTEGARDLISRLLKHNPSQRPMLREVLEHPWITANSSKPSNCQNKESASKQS

| SMILES | inhibition [1] [%] | inhibition [2] [%] | inhibition [3] [%] | inhibition [4] [%] | inhibition [5] [%] | inhibition [6] [%] | inhibition [7] [%] | inhibition [8] [%] | inhibition [9] [%] | inhibition [10] [%] | inhibition [11] [%] | inhibition [12] [%] | inhibition [13] [%] | inhibition [14] [%] | inhibition [15] [%] | inhibition [16] [%] | inhibition [17] [%] | inhibition [18] [%] | inhibition [19] [%] | inhibition [20] [%] |
| --- | --- | --- | --- | --- | --- | --- | --- | --- | --- | --- | --- | --- | --- | --- | --- | --- | --- | --- | --- | --- |
| Fc1ccc(-c2nn3ncccc3c2-c2ccnc(Nc3ccc4c(c3)OCCO4)n2)cc1 | -3.1 | 11.3 | 45.3 | 6.26 | 23.4 | 8.48 | 30.4 | 1.35 | 13 | 2.82 | 16.7 | 4.94 | 12.8 | 3.72 | 8.83 | 10.8 | 38 | -8.76 | 19.2 | 2.98 |
| CC(C)COC(=O)c1ccc2c(c1)/C(=C/Nc1ccc(S(N)(=O)=O)cc1)C(=O)N2 | -2.67 | 0.3 | 6.56 | 0.75 | 7.91 | -3.82 | 5.07 | -0.91 | 0.01 | 2.03 | 30.4 | 6.02 | 40.2 | 8.8 | 48.5 | 1.73 | 4.75 | 3.35 | 70.1 | 3.84 |
| COc1ccc(-c2cc(-c3c[nH]nc3-c3ccccn3)ccn2)cc1 | -0.69 | 4.44 | 5.59 | 2.18 | 2.66 | 4.34 | 11.9 | 1.58 | 3.35 | 1.86 | 3.12 | 3.7 | 3.9 | 3.2 | 5.62 | 1.77 | 3.18 | -6.95 | 10.5 | 3.7 |
